# Source: the antibiotic and cytotoxicity screens of Wong et al. (2023)
# Out of some 39,000 compounds screened, about 1,500 (3.8%) were called active. This excerpt belongs to a sample that is enriched for actives.
# System: HSkMC (human skeletal muscle cells)
# Experiment: cytotoxicity call (relative viability < 0.9)
# Conditions: 10 µM
row,Structure (SMILES),cytotoxicity call
1,S=C(c1cccs1)N1CCCC1,inactive
2,O=C(Nc1cccnc1)c1nc2ncccn2n1,inactive
3,C[C@H](CO)N1C[C@H](C)[C@H](CN(C)Cc2ccc(C(F)(F)F)cc2)OCCCC[C@H](C)Oc2ccc(NC(=O)Nc3ccc(F)cc3)cc2C1=O,inactive
4,COc1cccc(NC(=O)N[C@@H]2C=C[C@@H](CC(=O)N3CCN(C)CC3)O[C@H]2CO)c1,inactive
5,CC1CC(OC(=O)C(O)c2ccccc2)CC(C)(C)C1 (stereo not given),inactive
6,C=CCOC(=O)[C@H]1[C@@H]2C(=O)O[C@@H](c3ccccc3)[C@@H](c3ccccc3)N2[C@@H](c2ccc(OCCOC(=O)NCCCCCC(=O)NO)cc2)[C@@]12C(=O)Nc1ccccc12,inactive
7,CO[C@H](CN(C)S(=O)(=O)c1cccc(Cl)c1)[C@H](C)CN([C@H](C)CO)S(=O)(=O)c1ccc(Cl)cc1,inactive
8,CCS(=O)(=O)N1C[C@]2(CN(C2)C(=O)Nc2ccc3c(c2)OCO3)c2c(n(c3cc(ccc23)OC)C)[C@H]1CO,inactive
9,COc1cc(C=CC(=O)O)cc(OC)c1OC,inactive
10,C[C@@H]1CN([C@@H](C)CO)C(=O)Cc2cc(NS(=O)(=O)c3cn(C)cn3)ccc2O[C@H]1CN(C)C(=O)Nc1ccccc1,inactive
11,Cc1noc(C)c1NC(=O)N(C)C[C@H]1OCCCC[C@@H](C)Oc2ccc(NS(=O)(=O)c3ccccc3)cc2C(=O)N([C@H](C)CO)C[C@H]1C,inactive
12,C[C@@H]1CN([C@@H](C)CO)C(=O)c2cc(NS(=O)(=O)c3ccc(Cl)cc3)ccc2O[C@H]1CN(C)Cc1ccc(Cl)c(Cl)c1,active
13,CCC(=O)Nc1ccc2c(c1)C(=O)N(C)C[C@@H](OC)[C@H](C)CN(C(=O)CN1CCOCC1)[C@H](C)CO2,inactive
14,C[C@@H]1CN([C@@H](C)CO)C(=O)c2cc(NS(=O)(=O)c3cccs3)ccc2O[C@@H](C)CCCCO[C@@H]1CN(C)C(=O)Nc1ccccc1,inactive
15,COCC#Cc1cnc2c(c1)C(=O)N([C@@H](C)CO)C[C@@H](C)[C@@H](CN(C)C(=O)CN1CCOCC1)O2,inactive
16,C/C(=C\CC[C@@H](C)[C@H]1C[C@@H](O)[C@@]2(C)[C@H]3CC[C@H]4C(C)(C)[C@@H](O[C@@H]5O[C@@H](CO[C@H]6OC[C@@H](O)[C@@H](O)[C@@H]6O)[C@@H](O)[C@@H](O)[C@@H]5O)CC[C@@]45C[C@@]35C[C@@H](O)[C@]12C)C(=O)O[C@H]1O[C@@H](CO)[C@@H](O)[C@@H](O)[C@@H]1O,inactive
17,C[C@H](CO)N1C[C@H](C)[C@H](CN(C)S(=O)(=O)c2cn(C)cn2)Oc2cc(C#Cc3cccc(F)c3)ccc2S1(=O)=O,inactive
18,COc1ccc2c3c([nH]c2c1)[C@H](CO)N(Cc1ccccc1)C[C@]13CCN(CC1)C(=O)Nc1cccc(c1)F,inactive
19,C=CCC[C@H](Cc1ccc(F)cc1)C(=O)OC[C@H](Cc1c[nH]c2ccccc12)NC(=O)[C@@H](CC=C)CC(=O)N[C@@H](CO)Cc1ccccc1,active
20,C[C@@H]1CN([C@H](C)CO)C(=O)c2cc(NS(=O)(=O)c3ccc(Cl)cc3)ccc2O[C@@H](C)CCCCO[C@@H]1CN(C)Cc1ccc(C(=O)O)cc1,inactive
21,C[C@H]1CCCCO[C@H](CN(C)CC2CC2)[C@@H](C)CN([C@@H](C)CO)C(=O)c2cc(NC(=O)C3CCCCC3)ccc2O1,inactive
22,O=C(C[C@H]1C[C@@H]2c3cc(NC(=O)Nc4ccc(C(F)(F)F)cc4)ccc3O[C@@H]2[C@@H](CO)O1)NCc1cc(F)ccc1F,active
23,C[C@@H]1CCCCO[C@H](CN(C)C(=O)Cc2ccccc2)[C@H](C)CN([C@H](C)CO)C(=O)c2cc(NS(=O)(=O)c3cccs3)ccc2O1,inactive

row,Structure (SMILES),cytotoxicity call
1,C[C@@H]1CN([C@@H](C)CO)C(=O)Cc2cc(NS(=O)(=O)c3ccc(F)cc3)ccc2O[C@H]1CN(C)Cc1ccc(Oc2ccccc2)cc1,inactive
2,C=CC[C@H](CC(=O)N(CCO)Cc1ccccc1)C(=O)N[C@@H](COC(=O)[C@@H](CC=C)Cc1ccc(F)cc1)Cc1c[nH]c2ccccc12,active
3,C[C@@H]1CCCCO[C@@H](CN(C)C(=O)c2ccccc2)[C@@H](C)CN([C@@H](C)CO)C(=O)c2cc(NC(=O)Nc3ccccc3)ccc2O1,inactive
4,O=C(OCC1OC(OC(=O)c2cc(O)c(O)c(OC(=O)c3cc(O)c(O)c(O)c3)c2)C(OC(=O)c2cc(O)c(O)c(OC(=O)c3cc(O)c(O)c(O)c3)c2)C(OC(=O)c2cc(O)c(O)c(OC(=O)c3cc(O)c(O)c(O)c3)c2)C1OC(=O)c1cc(O)c(O)c(OC(=O)c2cc(O)c(O)c(O)c2)c1)c1cc(O)c(O)c(OC(=O)c2cc(O)c(O)c(O)c2)c1 (stereo not given),inactive
5,COc1cc2c(cc1OC)-c1c(oc3c4c(ccc3c1=O)OC(C)(C)C=C4)CO2,inactive
6,Cc1ccc(S(=O)(=O)Nc2ccc3c(c2)C(=O)N([C@@H](C)CO)C[C@@H](C)[C@@H](CN(C)Cc2ccc(Cl)c(Cl)c2)O3)cc1,active
7,Cn1nnc2c1CCN(C(=O)CS(C)(=O)=O)[C@@H]2COCC1CC1,inactive
8,COc1ccc(CN(C)C[C@@H]2Oc3ccc(NC(=O)C4CC4)cc3CC(=O)N([C@H](C)CO)C[C@@H]2C)cc1,inactive
9,CC(C)(C)OC(=O)NCCOCCOCCOc1ccc(N(C(=O)CCl)[C@@H](C(=O)NCCc2ccccc2)c2cccs2)cc1Cl,active
10,C[C@H]1CN([C@@H](C)CO)C(=O)c2cccc(NC(=O)CCCCCC(=O)Nc3ccccc3N)c2O[C@@H]1CN(C)C(=O)Nc1ccccc1,inactive
11,C[C@H]1CN([C@@H](C)CO)C(=O)Cc2cc(NS(=O)(=O)c3cccs3)ccc2O[C@H]1CN(C)Cc1ccc(Oc2ccccc2)cc1,inactive
12,C[C@H](CO)N1C[C@H](C)[C@H](CN(C)Cc2ccc(C(F)(F)F)cc2)Oc2ccc(NC(=O)Nc3ccc(F)cc3)cc2C1=O,inactive
13,COc1ccc2c3c([nH]c2c1)[C@H](CO)N(C[C@]13CCN(CCc2ccccc2)CC1)C(=O)CN1CCOCC1,inactive
14,C[C@@H]1CCCCO[C@@H](CN(C)Cc2ccc(C(=O)O)cc2)[C@@H](C)CN([C@@H](C)CO)C(=O)c2cc(NS(=O)(=O)c3cccs3)ccc2O1,inactive
15,C[C@@H]1CN([C@@H](C)CO)C(=O)c2ccccc2-c2ccccc2CO[C@H]1CN(C)C(=O)N[C@H](C)c1ccccc1,inactive
16,COc1cccc(NC(=O)N(C)C[C@H]2Oc3cc(C#Cc4ccncc4)ccc3S(=O)(=O)N([C@@H](C)CO)C[C@H]2C)c1,inactive
17,COc1ccc(S(=O)(=O)Nc2ccc3c(c2)CC(=O)N([C@@H](C)CO)C[C@@H](C)[C@@H](CN(C)Cc2ccc(Cl)c(Cl)c2)O3)cc1,active
18,C[C@@H]1CCCCO[C@H](CN(C)Cc2ccc(C(=O)Nc3ccccc3N)cc2)[C@@H](C)CN([C@@H](C)CO)C(=O)c2cc(NC(=O)Nc3ccc(C(F)(F)F)cc3)ccc2O1,inactive
19,COc1ccc(S(=O)(=O)N(C)C[C@@H]2Oc3ccc(NC(=O)Nc4cccc5ccccc45)cc3C(=O)N([C@@H](C)CO)C[C@H]2C)cc1,active
20,C[C@@H]1CCCCO[C@H](CN(C)Cc2ccc(Cl)c(Cl)c2)[C@@H](C)CN([C@@H](C)CO)C(=O)c2cc(NC(=O)Cc3ccccc3)ccc2O1,inactive
21,C[C@@H]1CCCCO[C@@H](CN(C)Cc2ccc(Cl)c(Cl)c2)[C@@H](C)CN([C@@H](C)CO)C(=O)c2cc(NS(=O)(=O)c3ccccc3)ccc2O1,active
22,Cc1noc(C)c1NC(=O)Nc1cccc2c1O[C@@H](CN(C)S(=O)(=O)c1ccccc1)[C@@H](C)CN([C@H](C)CO)C2=O,inactive
